Assay outcomes (PubChem BioAssay)
In the library only some 1.2% were active in any assay of this set; here they are far more common.
TrxR1 inh: qHTS Assay for Inhibitors of Mammalian Selenoprotein Thioredoxin Reductase 1 (TrxR1): qHTS | Thioredoxin reductase 1, cytoplasmic (Rattus norvegicus), O89049 | recombinant rTrxR1, NADPH fluorescence consumption, selenite substrate | Potency, µM (series often up to 114 µM), inactives show at the top dose activity change, negative = inhibition, usual class: inhibitors | hit rate 1% among 390,000 | AID 588453, 2011; note: nearly all actives have a fitted effect of over 65% in size
Target sequence (O89049 whole entry, looked up): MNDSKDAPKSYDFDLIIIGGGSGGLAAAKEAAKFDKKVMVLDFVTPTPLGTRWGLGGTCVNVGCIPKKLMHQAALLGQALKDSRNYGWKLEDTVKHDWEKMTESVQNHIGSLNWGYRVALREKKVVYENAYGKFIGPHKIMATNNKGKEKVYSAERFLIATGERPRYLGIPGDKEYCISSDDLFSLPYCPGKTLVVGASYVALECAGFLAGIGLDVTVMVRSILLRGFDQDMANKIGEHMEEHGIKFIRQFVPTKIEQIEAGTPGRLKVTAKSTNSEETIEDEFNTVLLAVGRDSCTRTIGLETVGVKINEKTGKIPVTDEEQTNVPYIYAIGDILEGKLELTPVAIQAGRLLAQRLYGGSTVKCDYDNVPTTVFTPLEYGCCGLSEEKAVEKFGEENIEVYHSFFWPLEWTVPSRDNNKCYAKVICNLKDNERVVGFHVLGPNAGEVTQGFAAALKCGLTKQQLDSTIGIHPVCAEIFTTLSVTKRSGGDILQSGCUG
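Rat TrxR1 (90 nM in the dispensed reagent) was pre-reduced with 400 uM NADPH for 5 min at room temperature, then incubated with compound for 15 min. After 400 uM selenite was added, NADPH fluorescence (Ex 340/Em 450 nm) was followed for 8 min.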
GLS inhibitor: qHTS for Inhibitors of Glutaminase (GLS) | Glutaminase kidney isoform, mitochondrial (Homo sapiens), O94925 | GLS enzymatic activity, qHTS titration | Potency, µM (top dose mostly 45.5 µM), inactives show at the highest dose activity change, negative = inhibition, usual class: inhibitors | hit rate 0.21% among 410,000 | AID 624170, 2012
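Compounds were pin-transferred onto hKGA, after which L-glutamine (1 mM solution) and a detection mix of glutamate oxidase, HRP and Amplex Red were added. Initial and 30 min RT fluorescence reads were collected.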
TrxR1 substrate: qHTS Assay for Substrates of Mammalian Selenoprotein Thioredoxin Reductase 1 (TrxR1): qHTS; Thioredoxin reductase 1, cytoplasmic (Rattus norvegicus), O89049; purified TrxR1 substrate turnover, NADPH consumption readout; Potency, µM (series often up to 114 µM), for inactives: top-dose activity change, negative = substrate turnover; hit rate 0.01% among 390,000; AID 588456, 2011; note: nearly all actives have a fitted effect of over 50% in size
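Rat TrxR1, dispensed at 90 nM, was prereduced with 400 uM NADPH (final) for 5 min at ~22 deg C, then incubated with compound 15 min before 400 uM selenite. A first-read NADPH fluorescence drop versus no-compound background flagged substrates.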
IDH1 R132H inh: qHTS for Inhibitors of mutant isocitrate dehydrogenase 1 (IDH1): qHTS; Isocitrate dehydrogenase [NADP] cytoplasmic (Homo sapiens), O75874; Potency, µM (top dose mostly 76.6 µM), for inactives: top-dose activity change, negative = inhibition, actives largely listed as inhibitors; IDH1-R132H enzyme, NADPH consumption, diaphorase/resazurin fluorescence; hit rate 0.093% among 390,000; note: nearly all actives have a fitted effect of over 65% in size
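IDH1-R132H (0.5 ug/mL dispensed) in pH 7.5 Tris buffer was preincubated 30 min with compound, then given a substrate mix of 0.016 mM NADPH and 2 mM alpha-KG for 80 min at room temperature; remaining NADPH was read by diaphorase/resazurin fluorescence.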
* hit, by the source's call; [ ] = dose if it differs, or a comment. Calls come from the whole dose curve; as a rule, active = well fitted curve in the direction sought with a large enough effect; inconclusive = small, poorly fitted or top-dose-only effect, or another doubt; inactive = no such curve, though single readings can be large; an effect the other way counts as inactive or inconclusive. % is set by controls: 0 for no effect and ±100 for the full control effect; potency is the fitted concentration of half-maximal effect.

What do the screens show for `COc1ccc(OC)c(-c2c3cc(O)c(=O)cc-3oc3cc(O)c(O)cc23)c1`?
TrxR1 inh: -3%[57.1 µM]; GLS inhibitor: -2%; TrxR1 substrate: -7%[57.1 µM]; IDH1 R132H inh: 40µM*

What do the screens show for `COc1ccccc1N1C(=O)C2C(c3ccccc3F)NN(C(=O)c3ccc(C)cc3)C2C1=O` (stereo not drawn)?
TrxR1 inh: 50µM*; GLS inhibitor: 12%; TrxR1 substrate: -1%; IDH1 R132H inh: -11%

What do the screens show for `O=C(CSC1=NS(=O)(=O)c2cc(F)ccc2N1)Nc1ccccc1`?
TrxR1 inh: 16%; GLS inhibitor: 12%; TrxR1 substrate: 6%; IDH1 R132H inh: 8%

What do the screens show for `O=C(Oc1ccccc1F)c1nc(SCc2ccc(F)cc2)ncc1Cl`?
TrxR1 inh: 1%; GLS inhibitor: 8%; TrxR1 substrate: -7%; IDH1 R132H inh: -2%

How did COc1ccc2[nH]c(=O)c(CN(Cc3nnnn3Cc3ccco3)C3CCCCC3)cc2c1 do in these assays?
TrxR1 inh: 18µM*; GLS inhibitor: inconclusive; TrxR1 substrate: 1%; IDH1 R132H inh: 0%

What do the screens show for `O=C(C[n+]1c2ccccc2cc2ccccc21)c1ccc(F)cc1`?
TrxR1 inh: -24%; TrxR1 substrate: 8%

How did COc1cccc(NS(=O)(=O)c2ccc3c(c2)C2C=CCC2C(c2ccc(C(=O)O)cc2)N3)c1 (stereo not drawn) do in these assays?
TrxR1 inh: 40µM*; GLS inhibitor: inconclusive; TrxR1 substrate: -10%; IDH1 R132H inh: -8%

Results for Cc1cc(C)cc(N2C(=O)C=CC2=O)c1 ?
TrxR1 inh: 1.1µM*; GLS inhibitor: -9%; TrxR1 substrate: -2%; IDH1 R132H inh: 6%

How did C#CC1(OC(C)=O)CCC2C3CCC4=CC(OC(C)=O)CCC4C3CCC21C (stereo not drawn) do in these assays?
GLS inhibitor: -5%

How did CC(NC(=O)c1ccc(Cl)c(Cl)c1)c1ccc(-c2ccccc2)cc1 (stereo not drawn) do in these assays?
TrxR1 inh: 12%[2.29 µM]; GLS inhibitor: 1%; TrxR1 substrate: 1%[57.1 µM]; IDH1 R132H inh: -7%

How did c1ccc2c(c1)NCC1CCCN21 (stereo not drawn) do in these assays?
TrxR1 inh: 79µM*; GLS inhibitor: 28%; TrxR1 substrate: -9%; IDH1 R132H inh: 8%

Results for O=C(O)CSc1nnc(CNc2cccc(C(F)(F)F)c2)n1Cc1ccco1 ?
TrxR1 inh: -26%; GLS inhibitor: -21%; TrxR1 substrate: 6%; IDH1 R132H inh: -1%

What do the screens show for `COC(=O)c1ccc([C@H]2Nc3ccc(S(=O)(=O)Nc4ccc(F)cc4)cc3[C@H]3C=CC[C@H]32)cc1`?
TrxR1 inh: 71µM*; GLS inhibitor: 1%; TrxR1 substrate: -3%; IDH1 R132H inh: -14%

Results for CCS(=O)(=O)c1nc(S(=O)(=O)c2ccc(C)cc2)c(NC(C)c2ccccc2)s1 (stereo not drawn) ?
TrxR1 inh: 13%; GLS inhibitor: 6%; TrxR1 substrate: 0%; IDH1 R132H inh: -11%

Results for COc1cccc(CNC(=O)NCc2noc3ccc(C)cc23)c1 ?
TrxR1 inh: 10%; GLS inhibitor: 5%; TrxR1 substrate: -4%; IDH1 R132H inh: 24%

How did CCCCCCCCCCCCCCCC[n+]1ccc(/C=C/c2c[nH]c3ccccc23)c2ccccc21 do in these assays?
TrxR1 inh: inconclusive; TrxR1 substrate: -6%

Results for Cn1c(=O)c2sccc2n2c(CCC(=O)N3CCN(c4cccc(Cl)c4)CC3)nnc12 ?
TrxR1 inh: 0%; GLS inhibitor: -14%; TrxR1 substrate: 3%; IDH1 R132H inh: 24%

How did COc1ccc(/C(O)=C2/C(=O)C(=O)N(CCN(C)C)C2c2ccccn2)cc1OC (stereo not drawn) do in these assays?
TrxR1 inh: -23%[57.1 µM]; GLS inhibitor: 3%; TrxR1 substrate: 4%[57.1 µM]; IDH1 R132H inh: 8%

How did COc1ccccc1N1CCN(C(=O)c2cc(-c3ccco3)on2)CC1 do in these assays?
TrxR1 inh: 45µM*; GLS inhibitor: 5%; TrxR1 substrate: 3%; IDH1 R132H inh: 7%

Results for Nc1c(C2CCCCC2)c(=O)on1C(=O)c1ccccc1 ?
TrxR1 inh: 45µM*; GLS inhibitor: 5%; TrxR1 substrate: -1%; IDH1 R132H inh: -1%

Results for NC(=O)COC(=O)c1cc(-c2ccco2)nc2ccccc12 ?
TrxR1 inh: 79µM*; GLS inhibitor: -14%; TrxR1 substrate: 60%; IDH1 R132H inh: 13%
